# From PubChem BioAssay (EPA / NIEHS)
# Records with an inconclusive call do not appear. Active and inactive are the calls of the source. How the source made its calls: active means hit-call score of the fitted dose curve at least 0.9, where 1 is the maximum; inconclusive means response in the unintended direction; inactive means score below 0.9.
# Test: Tanguay_ZF_120hpf_EYE_legacy: (Legacy) Oregon State University Tanguay Lab 120 Hour Post-fertilization zebrafish Assay for Eye Malformation (AID 2283636);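 further: binary presence or absence of eye malformation scored by brightfield in 120 hpf larvae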
# Method: Tanguay_ZF_120hpf_legacy is a whole embryo, multiplexed endpoint assay using zebrafish larvae exposed for 120 hours post fertilization on a 96-well plate.Tanguay_ZF_120hpf_EYE_legacy is one of one assay component(s) measured or calculated from the Tanguay_ZF_120hpf_legacy assay. It is designed to make measurements of zebrafish development as detected with brightfield microscopy of developing zebrafish embryos.Data from the assay component Tanguay_ZF_120hpf_EYE_legacy was analyzed into 1 assay endpoints. This assay endpoint, Tanguay_ZF_120hpf_EYE_legacy, was analyzed in the positive analysis fitting direction relative to DMSO as the negative control and baseline of activity. Using a type of morphology reporter, gain-of-signal activity can be used to understand changes in developmentals as they relate to the whole embryo. To generalize the intended target to other relatable targets, this assay endpoint is annotated to the zebrafish development intended target family, where the subfamily is embryonic eye development.
# Zebrafish husbandry: Tropical 5D wild-type adult zebrafish were housed in at an approximate density of 1000 per 100 gallon tank at the Sinnhuber Aquatic Research Laboratory, Oregon State University, Corvallis, OR. Each tank was kept at standard laboratory conditions of 28C on a 14-h light/10-h dark photoperiod in fish water consisting of reverse osmosis water supplemented with a commercially available salt (Instant Ocean). Spawning funnels were placed into the tanks the night prior, and embryos were collected and staged. To increase bioavailability, the chorion was enzymatically removed using pronase (63.6mg/ml, >/= 3.5U/mg, Sigma-Aldrich: P5147) at 4 hours post fertilization (hpf) using a custom automated dechorionator.Chemical exposures: Six hpf dechorionated embryos were placed 1 embryo per well in a 96-well plate prefilled with 90 ul of EM using automated embryo placement systems (AEPS). Ten microliters of each row of dilution plate 2 was added to 2 exposure plates. The final DMSO concentration used was 0.64% (vol/vol). Thirty-two embryos were also exposed to 5uM trimethyltin chloride (positive control). Plates were sealed to prevent evaporation and foil covered to reduce light exposure and kept in a 28C incubator. Embryos were statically exposed until 120 hpf. At 24 hpf, embryos were assessed for photomotor response using a custom photomotor response analysis tool (PRAT) and for developmental toxicity endpoints (MO24: mortality at 24 hpf, DP: developmental progression, SM: spontaneous movement, and NC: notochord distortion). At 120 hpf, locomotor activity was measured using Viewpoint Zebralab and assessed for 18 endpoints. Zebrafish acquisition and analysis program (ZAAP), a custom program designed to inventory, acquire, and manage zebrafish data, was used to collect developmental endpoints as either present or absent (i.e., binary responses were recorded). If mortality occurred for an embryo (at either 24 or 120 hpf), the non-mortality endpoints were not measured.
Structure (SMILES),outcome,AC50
CCCCOC(=O)c1ccccc1C(=O)OCc1ccccc1,inactive,
CC(O)CCO (stereo not given),inactive,
O=C(Oc1ccc(Br)cc1)N1CCN2CCC1CC2,inactive,
N#CC(Br)(Br)C(N)=O,inactive,
Nc1ccc(Oc2ccc(N)cc2)cc1,inactive,
c1ccc2c(c1)oc1ccccc12,inactive,
Nc1ccc(Cl)cc1N,inactive,
O=[N+]([O-])c1ccc(Oc2ccc(Cl)cc2Cl)cc1,inactive,
CCOc1cccc(C2(N3CCN(c4ccccc4)CC3)CCC(C)CC2)c1 (stereo not given),inactive,
COP(=S)(OC)SCN1C(=O)c2ccccc2C1=O,inactive,
Cc1cccc(N)c1N,inactive,
CCN(CC)N=O,inactive,
CC(C)(OOC(C)(C)c1ccccc1)c1ccccc1,inactive,
CCNS(=O)(=O)C(F)(F)C(F)(F)C(F)(F)C(F)(F)C(F)(F)C(F)(F)C(F)(F)C(F)(F)F,,53.6 µM (active)
CC(C)(O)c1cnn2c(-c3ccc(F)c(-c4c(F)cccc4C#N)c3)cnc2n1,inactive,
Cc1ccc(N=C=O)cc1N=C=O,inactive,
CCN(CC)CCO,inactive,
CC(C)(C)OOC(=O)c1ccccc1,inactive,
Cn1cc(-c2ccccc2)c(=O)c(-c2cccc(C(F)(F)F)c2)c1,inactive,
CN(C)c1ccccc1,inactive,

Structure (SMILES),outcome,AC50
Brc1ccc(Oc2ccccc2)cc1,inactive,
Clc1ccc(Cl)c(Cl)c1,inactive,
[O-][Cl+]O,inactive,
ClC1=C(Cl)C2(Cl)C3C(Cl)C=CC3C1(Cl)C2(Cl)Cl (stereo not given),inactive,
OCCCBr,inactive,
O=C1CCCO1,inactive,
CCC[CH2][Sn]([Cl])([CH2]CCC)[CH2]CCC,inactive,
CC(C)(C)OOC(C)(C)CCC(C)(C)OOC(C)(C)C,inactive,
CCCCCCCCCCCCCN1CC(C)OC(C)C1 (stereo not given),inactive,
Cc1cc(N=Nc2ccccc2C)ccc1N,inactive,
O=C(Nc1ccccc1)c1ccccc1I,,10.5 µM (active)
COC(=O)c1ccccc1N,inactive,
CCOC(=O)[C@]1(c2ccccc2)Oc2ccccc2[C@@H]1N,inactive,
[Cl-].[Cl-].[Hg+2],,1.05 µM (active)
COC(=O)Nc1nc2ccccc2[nH]1,,46.4 µM (active)
c1ccc(NNc2ccccc2)cc1,inactive,
CN(C)[C@@H]1C(=O)C(C(N)=O)=C(O)[C@@]2(O)C(=O)C3=C(O)c4c(O)cccc4[C@@](C)(O)[C@H]3C[C@@H]12,inactive,
O=C(O)C1C2CCC(O2)C1C(=O)O (stereo not given),inactive,
Clc1ccccc1Cl,inactive,
Cc1ccc(N)c(N)c1,inactive,
